Screens (PubChem)
Compounds with a hit are over-represented: about 1.8% of the library has one in this group of screens.
Cardio protect – cardioprotection against H2O2-induced cell death, primary screen, uHTS, H9c2 cells, ATPLite luminescence; H9c2 cardiomyocytes, H2O2 injury protection, 2 h; protection from H2O2 cell death, % at 20 µM; 360,000 compounds, 0.63% hits;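 active = compounds giving at least 50% protection of heart cells from peroxide-induced death in the single-dose screen, raw or plate-pattern-corrected value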
GRK2 aptamer HTS – compounds blocking aptamer binding on GRK2 – biochemical, human GRK2, bead flow cytometry, HTS, primary screen. FAM-aptamer displacement from GRK2. inhibition of aptamer binding, % at 10 µM. 330,000 compounds, 0.59% hits;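 active = inhibition of aptamer binding above 40%, roughly 3 SD of noise, on plates passing a quality check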;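 note: median bead fluorescence of bound FAM aptamer so fluorescent compounds give negative values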
Neddylation inh – inhibitors of cullin neddylation, primary screen, biochemical, TR-FRET, uHTS, NAE and Ubc12; NEDD8-conjugating enzyme Ubc12 (Homo sapiens) + NEDD8-activating enzyme E1 regulatory …; inhibition, % at 25 µM; 360,000 compounds, 0.58% hits; in the data active = inhibition above about 36%
HDAC3 inhib – HDAC3 deacetylase inhibitors, primary screen, biochemical, fluorescence, cell-free homogeneous; recombinant HDAC3, fluorogenic peptide/trypsin coupled; 320,000 compounds, 0.15% hits; inhibition, % at 8.3 µM; in the data active = inhibition above about 26%, passing the limit was not always enough; inconclusive = no clear call, values can overlap the other calls
Numbers stand for hits; 0 = inactive; ? = inconclusive; - = no result shown.

SMILES	Cardio protect	GRK2 aptamer HTS	Neddylation inh	HDAC3 inhib
Cc1cccc(NC(c2ccc(C)s2)c2ccc3ccc(C)nc3c2O)n1 (stereo not drawn)	90.7	0	0	0
CCc1ccc(NC(=O)CSc2nnc(CNC(=O)c3ccc(OC)cc3)o2)cc1	0	0	0	0
CCCC(=O)Oc1ccc(N(C(=O)CCC)S(=O)(=O)c2cccc([N+](=O)[O-])c2)cc1	0	0	0	50
O=C(c1cc(=O)[nH]c2ccccc12)N1CCN(S(=O)(=O)c2ccc3ccccc3c2)CC1	102.8	0	0	0
Cc1cc(NC(c2ccc(Cl)cc2)c2ccc3cccnc3c2O)no1 (stereo not drawn)	58.1	0	0	0
O=C(c1cc2cc([N+](=O)[O-])ccc2s1)N1CCCCC1	0	0	0	0
CSC(C1CCCC1)n1nnc2ccccc21 (stereo not drawn)	0	0	0	0
O=C(Nc1ccc(F)cc1F)c1ccc(S(=O)(=O)NCc2ccco2)cc1	0	0	0	0
O=C(Cc1n[nH]c(=O)c2ccccc12)OCC(=O)c1ccccc1	61	0	0	0
C/C(=C\C(=S)Nc1ccccc1)Nc1ccc2ccccc2c1	0	0	0	0
COc1ccc(CN(CC(=O)NCCc2ccccc2)C(=O)CCC(=O)Nc2cc(C)ccn2)cc1	0	0	0	0
COc1cccc(/C=N/NC(=O)CSc2nnc(C)n2-c2ccccc2)c1O	80	0	0	0
Cc1ccc(OCC(=O)Nc2nc(-c3ccccn3)cs2)c(C)c1	53	0	0	0
NC(C(=O)O)C(c1ccccc1)C(F)F (stereo not drawn)	-	0	-	0
NC(=O)C1CCN(C(=O)c2ccc3ncsc3c2)CC1	0	-	0	-
CCNc1nc(NC(C)CC)nc(ON=C(C)C)n1 (stereo not drawn)	0	0	0	0
CCOC(=O)N1CCN(c2nc3ccccn3c(=O)c2C=O)CC1	0	0	0	0
Cc1ccc(NC(=O)c2cc(-c3cccs3)nc3ccccc23)nc1	64	0	-	0
CCCCn1c(/N=C/c2c[nH]c3ccccc23)nc2ccccc21	0	0	0	31
CC1=C(C)/C(=N\OS(=O)(=O)c2ccccc2)C=CC1=O	0	0	0	0
O=C(CSc1ccc(Cl)cc1)c1ccco1	0	58	0	0
COC(=O)CSC1=NS(=O)(=O)c2ccccc21	0	0	0	54
O=C(NCCCn1ccnc1)/C(=C\c1cccnc1)NC(=O)c1cccc(Br)c1	0	66	0	0
O=C(/C=C/c1ccc(S(=O)(=O)N2CCOCC2)cc1)NCc1ccccc1	0	0	0	0
Cc1cc(=O)c2c(O)c(O)ccc2o1	50	0	0	0
SMILES	Cardio protect	GRK2 aptamer HTS	Neddylation inh	HDAC3 inhib
O=C(/C=C1\NC2(CCCC2)Cc2ccccc21)C(=O)N/N=C/c1ccccc1O	80	0	0	0
Cc1ccc(C(=O)n2nc(-c3ccco3)nc2N)cc1	0	0	0	39.8
COc1ccc(CCC(=O)N/N=C\c2cccs2)cc1	0	0	0	0
CCOC(=O)c1nn(-c2cccc(Cl)c2)c2nc(Nc3ccccc3)cc(=O)n12	0	0	0	0
COc1ccc(NC(=O)CCCc2nc3ccccc3c(=O)[nH]2)cc1Cl	57	0	0	0
CC1CCC(NC(=O)c2cnccn2)CC1 (stereo not drawn)	0	0	0	0
COc1cc2c(cc1OC)C(CSc1ccccc1C(=O)O)=NC(C)(C)C2	0	0	41	0
Cn1cncc1C#Cc1ccc2cc(C3(O)CCCCC3)oc(=O)c2c1	0	0	0	0
CC(C)(CNC(=O)CNC(=O)c1ccc(Cl)cc1Cl)N1CCOCC1	0	-	0	-
O=c1[nH]c2cccc(Cl)c2c2ccccc12	51	-	0	-
Cn1c(=O)c2c(nc(NCc3ccc4c(c3)OCO4)n2C)n(C)c1=O	53	0	0	0
O=[N+]([O-])c1ccc(S(=O)(=O)N2CCN=C2SCc2ccc(F)cc2)cc1	0	0	0	0
O=C(COc1ccccc1Cl)NNC(=O)Cn1[nH]c(=O)c2ccccc2c1=O	92	0	0	0
N#CCCN(CCC#N)C(=S)NC1CC2C=CC1C2 (stereo not drawn)	0	0	0	0
CS(=O)(=O)N(CC(=O)NCCSCc1cccc(Cl)c1)c1ccc(F)cc1	0	-	0	0
Oc1cccc2cc3cccc(O)c3c(O)c12	0	0	0	0
CCOc1ccccc1NC(=O)C(=O)N/N=C/c1cc(Br)ccc1O	57	0	0	0
CC(=O)COC(=O)c1cc(-c2ccc(C)cc2)nc2ccccc12	0	0	0	0
